Experimental data published in PubChem BioAssay (NCI).
The panel holds about 83,000 compounds, 20% with a hit somewhere; the sample as a whole holds those more often.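 Each cell line was grown in a 96-well plate and treated with one concentration of compound for 48 hours. Values below 10 were considered active.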 Values without a mark were called inactive. Calls of active or inactive are those of the source.

Key:
Test in all cases: NCI-60 one-dose screen, 48 h (100 = growth as untreated, 0 = no growth, -100 = all killed)
Details in all cases: 10 µM unless noted
T-47D breast = system: T-47D breast
BT-549 breast = system: BT-549 breast
MDA-MB-435 melanoma = system: MDA-MB-435 melanoma
SW-620 colon = system: SW-620 colon
MCF7 breast = system: MCF7 breast
HCT-116 colon = system: HCT-116 colon
HCC-2998 colon = system: HCC-2998 colon
KM12 colon = system: KM12 colon

Row | SMILES | growth (T-47D breast) | growth (BT-549 breast) | growth (MDA-MB-435 melanoma) | growth (SW-620 colon) | growth (MCF7 breast) | growth (HCT-116 colon) | growth (HCC-2998 colon) | growth (KM12 colon)
1 | C/C(=N\Nc1cc(C)c2ccccc2n1)c1ccccn1 | 16.5% | 24.1% | -90.9% (active) | 7.9% (active) | -82.9% (active) | -76.2% (active) | 4.77% (active) | 4.67% (active)
2 | CCCCCC1CCCCN1C(=O)OCC (configuration not stated) | 92.4% | 98.1% | 115% | 105% | 99.3% | 93.6% | 94.4% | 110%
3 | CN1CCN(CC#CCn2c3c(c4ccccc42)C[C@]2(C)[C@H]4CC[C@@H]5[C@H]6[C@H]7OC(=O)[C@@]6(CCC7(C)C)CC[C@@]5(C)[C@]4(C)CC[C@H]2C3(C)C)CC1 | 104% | 89.5% | 97.8% | 91.2% | 67.7% | 35.1% | 106% | 93.7%
4 | COc1cccc(-c2nn(-c3ccccc3)cc2-c2ccnc(NCCCNS(=O)(=O)c3ccc(Cl)cc3)c2)c1 | 14.2% | 58.1% | 42.9% | 62.6% | 24.3% | 31.1% | 33.5% | 38.9%
5 | Oc1cc(/C=C/c2nc(N3CCOCC3)c3cc(Cl)c(Cl)cc3n2)cc(O)c1O | 94.9% | 95.5% | 106% | 107% | 106% | 104% | 104% | 111%
6 | Cc1cc(Cl)nc(N(CCNc2ccnc3cc(Cl)ccc23)Cc2ccco2)n1 | -14.7% (active) | 54.7% | 41.9% | 28% | 22.7% | 13.6% | 91.1% | 59.5%
7 | COc1ccc(C2C(C#N)=C(N)Oc3c2sc2c(F)cccc32)cc1 (configuration not stated) | 23.8% | 37% | -23.9% (active) | 25.1% | 15.4% | 8.94% (active) | 85.2% | 35.5%
8 | CC1(C)C(=O)/C(=C\c2ccccn2)C[C@]2(C)[C@H]3CC[C@@H]4[C@@H](C(=O)/C=C/c5ccccn5)CC[C@@]4(C)[C@]3(C)CC[C@@H]12 | 3.15% (active) | -13.6% (active) | 4.49% (active) | 0.595% (active) | 12% | -69.6% (active) | -79.7% (active) | -76.2% (active)
9 | Nc1ccc(Br)cn1 | 98.7% | 94.7% | 113% | 104% | 110% | 96.4% | 98.1% | –
10 | CCCCN1CCCCn2c1nc1c2c(=O)n(C)c(=O)n1C | 107% | 108% | 107% | 102% | 103% | 104% | 95.9% | 101%
11 | Cc1[c-]onc1C.Cc1[c-]onc1C.[Ag].[Ag].[NH-]S(=O)(=O)c1ccc(N=Nc2cc(N=Nc3ccc(S([NH-])(=O)=O)cc3)c3c(NC(=O)C(Cl)Cl)cccc3c2OC(=O)C(Cl)Cl)cc1 | -11.9% (active) | 94.6% | 74.3% | 58.1% | 35.7% | 71.9% | 107% | 71.5%
12 | Nc1c(C(=O)Nc2c(Cl)cccc2Cl)sc2nc3c(cc12)C(=O)CCC3 | 35.7% | 51.5% | -37.7% (active) | 44.5% | 19.3% | 42.9% | 69.1% | 30.5%
13 | NCCn1cc(-c2nc(-c3c[nH]c4ncccc34)cs2)c2ccccc21 | 22.6% | 98.9% | 98.3% | 96.1% | 60.4% | 94.5% | 93.8% | 73.4%
14 | COc1ccc2[nH]c(-c3ccc(Cl)cc3)cc(=O)c2c1 | 116% | 92.9% | 94.7% | 98.2% | 91.4% | 102% | 100% | 98.8%
15 | CCN1CCN(C(=O)[C@@]2(C)CC[C@]3(C)CC[C@]4(C)C(=CC(=O)[C@@H]5[C@@]6(C)CC[C@H](OCCC#N)C(C)(C)[C@@H]6CC[C@]54C)[C@@H]3C2)CC1 | 66% | 79% | 81.5% | 97.9% | 78.2% | 80.6% | 101% | 98.5%
16 | N#C/C(=C\c1ccc(-c2ccc(Cl)cc2)o1)c1nc(-c2ccco2)cs1 | -27.1% (active) | 103% | 101% | 98.5% | 14.5% | 101% | 46.3% | 67.3%
